Reference: article PMC7862700, “An all-to-all approach to the identification of sequence-specific readers for epigenetic DNA modifications on cytosine”

What was measured:
Test in all cases: DAPPL (digital affinity profiling via proximity ligation, sequencing); 10 mM Tris-HCl pH 7.5, 50 mM NaCl, 1 mM DTT, 4% glycerol, room temperature, 30 min; GST-TFs on glutathione beads, 16-mer random dsDNA library, 0.1% formaldehyde crosslink after washing; high values mean tight binding
FLI1 = biological target: T1, FLI1 (Homo sapiens, UniProt Q01543 1-452); details: protein: recombinant; tags: N-terminal GST; dsDNA, one strand shown
T1 sequence: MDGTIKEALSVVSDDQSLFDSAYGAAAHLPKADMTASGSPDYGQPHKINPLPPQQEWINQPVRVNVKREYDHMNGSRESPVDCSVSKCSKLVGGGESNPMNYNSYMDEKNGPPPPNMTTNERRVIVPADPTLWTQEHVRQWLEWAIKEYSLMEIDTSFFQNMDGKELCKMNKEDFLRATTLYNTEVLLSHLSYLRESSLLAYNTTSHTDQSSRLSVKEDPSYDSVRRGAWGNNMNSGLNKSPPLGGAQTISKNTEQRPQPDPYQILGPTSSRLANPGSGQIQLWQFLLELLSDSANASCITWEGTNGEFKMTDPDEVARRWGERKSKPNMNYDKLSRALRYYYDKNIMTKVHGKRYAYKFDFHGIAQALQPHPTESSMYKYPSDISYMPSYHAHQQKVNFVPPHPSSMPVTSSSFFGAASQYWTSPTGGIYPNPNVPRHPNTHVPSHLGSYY
In short: (§1)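 GST fusions of human transcription factors were expressed in yeast and captured with glutathione beads. Once given DNA barcodes and pooled alongside a tag-only sample, they were incubated for 30 min at room temperature with 200 nmole of a random double-stranded 16-mer DNA library in Tris/NaCl/DTT/glycerol buffer, then washed, crosslinked (0.1% formaldehyde), proximity-ligated, PCR-amplified and sequenced on an Illumina NextSeq500. The binding signal of each hexamer is its read frequency for a factor divided by its frequency for the tag-only sample.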

ELK1 = biological target: T2, ELK1 (Homo sapiens, UniProt P19419 1-428); details: protein: recombinant; tags: N-terminal GST; dsDNA, one strand shown
T2 sequence: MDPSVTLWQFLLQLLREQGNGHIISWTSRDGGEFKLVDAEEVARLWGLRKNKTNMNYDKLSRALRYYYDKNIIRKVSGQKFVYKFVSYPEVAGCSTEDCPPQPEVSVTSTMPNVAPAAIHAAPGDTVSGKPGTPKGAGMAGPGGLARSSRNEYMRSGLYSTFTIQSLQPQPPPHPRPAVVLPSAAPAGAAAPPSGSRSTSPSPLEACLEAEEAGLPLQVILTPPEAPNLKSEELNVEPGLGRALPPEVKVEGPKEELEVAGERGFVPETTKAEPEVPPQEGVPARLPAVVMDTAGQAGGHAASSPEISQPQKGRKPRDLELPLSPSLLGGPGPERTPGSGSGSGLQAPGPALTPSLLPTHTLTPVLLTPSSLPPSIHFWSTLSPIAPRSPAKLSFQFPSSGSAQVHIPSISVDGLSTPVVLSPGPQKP
In short: as §1

GABPA = biological target: T3, GABPA (Homo sapiens, UniProt Q06546 1-454); details: protein: recombinant; tags: N-terminal GST; dsDNA, one strand shown
T3 sequence: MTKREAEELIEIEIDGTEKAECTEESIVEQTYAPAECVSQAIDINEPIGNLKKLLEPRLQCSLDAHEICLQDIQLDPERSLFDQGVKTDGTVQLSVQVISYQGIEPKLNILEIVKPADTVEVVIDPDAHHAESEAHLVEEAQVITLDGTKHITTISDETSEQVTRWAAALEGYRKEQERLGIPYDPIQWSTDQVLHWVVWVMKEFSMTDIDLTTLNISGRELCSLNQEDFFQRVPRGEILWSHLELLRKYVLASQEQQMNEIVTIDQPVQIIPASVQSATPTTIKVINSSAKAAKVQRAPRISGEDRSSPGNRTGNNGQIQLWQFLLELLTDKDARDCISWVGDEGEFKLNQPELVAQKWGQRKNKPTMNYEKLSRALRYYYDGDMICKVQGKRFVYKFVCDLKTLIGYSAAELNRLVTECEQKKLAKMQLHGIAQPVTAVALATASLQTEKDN
In short: as §1

ERG = biological target: T4, ERG (Homo sapiens, UniProt P11308 1-479); details: protein: recombinant; tags: N-terminal GST; dsDNA, one strand shown
T4 sequence: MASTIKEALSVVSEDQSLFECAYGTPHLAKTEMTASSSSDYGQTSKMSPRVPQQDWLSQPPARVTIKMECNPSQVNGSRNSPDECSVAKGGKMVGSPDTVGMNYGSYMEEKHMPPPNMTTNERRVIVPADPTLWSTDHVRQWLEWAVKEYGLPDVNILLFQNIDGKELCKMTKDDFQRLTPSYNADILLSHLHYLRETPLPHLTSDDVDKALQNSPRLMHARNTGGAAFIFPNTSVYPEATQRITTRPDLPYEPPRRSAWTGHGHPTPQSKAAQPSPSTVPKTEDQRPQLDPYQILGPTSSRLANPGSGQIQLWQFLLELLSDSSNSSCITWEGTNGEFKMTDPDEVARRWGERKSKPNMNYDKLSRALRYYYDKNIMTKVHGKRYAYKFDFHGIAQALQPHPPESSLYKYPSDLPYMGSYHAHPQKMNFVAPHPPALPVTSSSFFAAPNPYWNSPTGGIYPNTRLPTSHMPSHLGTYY
In short: as §1

ELF1 = ELF1 (Homo sapiens, UniProt P32519 1-619); details: protein: recombinant; tags: N-terminal GST; dsDNA, one strand shown
ELF1, sequence (P32519 whole entry): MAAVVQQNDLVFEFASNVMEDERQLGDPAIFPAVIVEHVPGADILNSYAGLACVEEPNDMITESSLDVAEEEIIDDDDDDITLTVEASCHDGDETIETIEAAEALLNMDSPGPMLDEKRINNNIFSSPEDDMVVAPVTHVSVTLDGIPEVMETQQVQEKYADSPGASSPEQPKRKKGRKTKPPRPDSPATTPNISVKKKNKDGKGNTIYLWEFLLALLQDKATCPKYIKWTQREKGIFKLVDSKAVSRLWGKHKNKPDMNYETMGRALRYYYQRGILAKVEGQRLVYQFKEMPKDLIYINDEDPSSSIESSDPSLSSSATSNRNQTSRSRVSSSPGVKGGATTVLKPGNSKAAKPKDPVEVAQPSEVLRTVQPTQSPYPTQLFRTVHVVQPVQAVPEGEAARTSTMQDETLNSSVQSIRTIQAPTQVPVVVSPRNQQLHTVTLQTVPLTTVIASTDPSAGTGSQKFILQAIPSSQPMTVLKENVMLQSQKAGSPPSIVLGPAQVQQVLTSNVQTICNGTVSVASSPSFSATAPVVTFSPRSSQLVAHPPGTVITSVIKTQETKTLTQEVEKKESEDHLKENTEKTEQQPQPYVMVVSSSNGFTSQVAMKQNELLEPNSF
In short: as §1

EHF = biological target: T5, EHF (Homo sapiens, UniProt Q9NZC4 1-300); details: protein: recombinant; tags: N-terminal GST; dsDNA, one strand shown
T5 sequence: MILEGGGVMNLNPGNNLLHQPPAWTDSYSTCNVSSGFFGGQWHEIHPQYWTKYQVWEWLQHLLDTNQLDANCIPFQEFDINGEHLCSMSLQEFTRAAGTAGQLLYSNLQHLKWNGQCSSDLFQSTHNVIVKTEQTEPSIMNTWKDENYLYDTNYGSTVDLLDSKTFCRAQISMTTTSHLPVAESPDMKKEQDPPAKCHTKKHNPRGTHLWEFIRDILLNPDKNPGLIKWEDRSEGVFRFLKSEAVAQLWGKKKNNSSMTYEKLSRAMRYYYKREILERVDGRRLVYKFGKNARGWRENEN
In short: as §1

SPI1 = SPI1 (Homo sapiens, UniProt P17947 1-270); details: protein: recombinant; tags: N-terminal GST; dsDNA, one strand shown
In short: as §1

SPIB = SPIB (Homo sapiens, UniProt Q01892 1-262); details: protein: recombinant; tags: N-terminal GST; dsDNA, one strand shown
SPIB, sequence (Q01892 whole entry): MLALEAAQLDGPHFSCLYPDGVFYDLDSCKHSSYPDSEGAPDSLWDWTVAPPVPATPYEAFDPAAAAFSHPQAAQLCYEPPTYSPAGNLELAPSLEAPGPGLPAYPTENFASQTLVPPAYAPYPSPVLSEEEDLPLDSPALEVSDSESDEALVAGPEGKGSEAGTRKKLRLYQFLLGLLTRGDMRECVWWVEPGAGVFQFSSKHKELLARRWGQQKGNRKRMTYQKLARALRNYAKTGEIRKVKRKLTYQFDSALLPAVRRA
In short: as §1

ELK3 = biological target: T6, ELK3 (Homo sapiens, UniProt P41970 1-407); details: protein: recombinant; tags: N-terminal GST; dsDNA, one strand shown
T6 sequence: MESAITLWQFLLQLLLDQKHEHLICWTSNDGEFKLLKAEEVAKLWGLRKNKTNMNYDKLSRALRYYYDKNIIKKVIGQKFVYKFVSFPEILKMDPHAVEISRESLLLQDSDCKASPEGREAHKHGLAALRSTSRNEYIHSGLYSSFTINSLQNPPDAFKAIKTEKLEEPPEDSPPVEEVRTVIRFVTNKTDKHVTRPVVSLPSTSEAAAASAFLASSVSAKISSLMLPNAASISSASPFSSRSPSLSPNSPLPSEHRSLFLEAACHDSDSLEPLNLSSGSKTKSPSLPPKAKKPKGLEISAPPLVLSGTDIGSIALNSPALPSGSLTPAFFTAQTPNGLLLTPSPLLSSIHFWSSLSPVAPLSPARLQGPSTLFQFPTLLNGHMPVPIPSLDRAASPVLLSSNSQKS
In short: as §1

FEV = biological target: T7, FEV (Homo sapiens, UniProt Q99581 1-238); details: protein: recombinant; tags: N-terminal GST; dsDNA, one strand shown
T7 sequence: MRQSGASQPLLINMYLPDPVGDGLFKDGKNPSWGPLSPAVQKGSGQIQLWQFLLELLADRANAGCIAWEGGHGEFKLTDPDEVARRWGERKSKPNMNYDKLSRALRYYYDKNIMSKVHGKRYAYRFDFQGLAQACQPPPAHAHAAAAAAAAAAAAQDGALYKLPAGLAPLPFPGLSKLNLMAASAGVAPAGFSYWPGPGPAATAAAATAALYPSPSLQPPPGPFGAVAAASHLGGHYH
In short: as §1

ETV5 = ETV5 (Homo sapiens, UniProt P41161 1-510); details: protein: recombinant; tags: N-terminal GST; dsDNA, one strand shown
ETV5, sequence (P41161 whole entry): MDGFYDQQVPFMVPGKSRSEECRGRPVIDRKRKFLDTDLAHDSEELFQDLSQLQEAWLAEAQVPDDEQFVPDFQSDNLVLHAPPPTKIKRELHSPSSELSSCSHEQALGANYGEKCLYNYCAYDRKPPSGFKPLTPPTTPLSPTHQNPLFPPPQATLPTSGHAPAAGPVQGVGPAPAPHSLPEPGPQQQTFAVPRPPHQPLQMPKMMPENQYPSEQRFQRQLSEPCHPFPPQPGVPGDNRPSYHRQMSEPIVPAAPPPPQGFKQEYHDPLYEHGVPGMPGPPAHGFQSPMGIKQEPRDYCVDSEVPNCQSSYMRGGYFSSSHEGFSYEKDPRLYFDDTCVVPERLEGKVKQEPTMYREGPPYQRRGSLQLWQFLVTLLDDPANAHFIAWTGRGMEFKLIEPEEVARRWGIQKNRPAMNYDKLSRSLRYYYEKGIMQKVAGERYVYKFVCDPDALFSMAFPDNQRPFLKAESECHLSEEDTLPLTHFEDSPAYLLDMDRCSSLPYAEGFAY
In short: as §1

HSF1 = HSF1 (Homo sapiens, UniProt Q00613 1-529); details: protein: recombinant; tags: N-terminal GST; chain copies: 3; dsDNA, one strand shown
HSF1, sequence (Q00613 whole entry): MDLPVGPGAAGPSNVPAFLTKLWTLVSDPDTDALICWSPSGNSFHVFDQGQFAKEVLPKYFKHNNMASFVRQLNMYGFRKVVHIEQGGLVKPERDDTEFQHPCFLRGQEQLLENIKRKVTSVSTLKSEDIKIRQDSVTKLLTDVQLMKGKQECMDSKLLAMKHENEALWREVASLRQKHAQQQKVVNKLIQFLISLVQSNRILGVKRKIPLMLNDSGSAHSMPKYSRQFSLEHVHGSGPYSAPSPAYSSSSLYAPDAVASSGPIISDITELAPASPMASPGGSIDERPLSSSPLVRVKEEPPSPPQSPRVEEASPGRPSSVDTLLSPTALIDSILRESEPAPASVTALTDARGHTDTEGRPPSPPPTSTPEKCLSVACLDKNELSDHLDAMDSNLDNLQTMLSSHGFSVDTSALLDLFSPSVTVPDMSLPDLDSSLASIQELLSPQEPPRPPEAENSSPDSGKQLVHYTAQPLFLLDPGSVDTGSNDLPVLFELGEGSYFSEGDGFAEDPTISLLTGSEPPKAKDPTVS
In short: as §1

SPIC = biological target: T8, SPIC (Homo sapiens, UniProt Q8N5J4 1-248); details: protein: recombinant; tags: N-terminal GST; dsDNA, one strand shown
T8 sequence: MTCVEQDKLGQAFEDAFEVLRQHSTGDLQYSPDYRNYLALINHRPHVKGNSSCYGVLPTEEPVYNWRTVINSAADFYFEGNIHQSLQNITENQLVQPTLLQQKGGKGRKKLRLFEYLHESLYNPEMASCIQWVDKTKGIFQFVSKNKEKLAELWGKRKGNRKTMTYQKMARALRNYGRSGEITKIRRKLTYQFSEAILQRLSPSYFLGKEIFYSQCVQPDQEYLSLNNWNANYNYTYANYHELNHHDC
In short: as §1

ELF4 = ELF4 (Homo sapiens, UniProt Q99607 1-663); details: protein: recombinant; tags: N-terminal GST; dsDNA, one strand shown
ELF4, sequence (Q99607 whole entry): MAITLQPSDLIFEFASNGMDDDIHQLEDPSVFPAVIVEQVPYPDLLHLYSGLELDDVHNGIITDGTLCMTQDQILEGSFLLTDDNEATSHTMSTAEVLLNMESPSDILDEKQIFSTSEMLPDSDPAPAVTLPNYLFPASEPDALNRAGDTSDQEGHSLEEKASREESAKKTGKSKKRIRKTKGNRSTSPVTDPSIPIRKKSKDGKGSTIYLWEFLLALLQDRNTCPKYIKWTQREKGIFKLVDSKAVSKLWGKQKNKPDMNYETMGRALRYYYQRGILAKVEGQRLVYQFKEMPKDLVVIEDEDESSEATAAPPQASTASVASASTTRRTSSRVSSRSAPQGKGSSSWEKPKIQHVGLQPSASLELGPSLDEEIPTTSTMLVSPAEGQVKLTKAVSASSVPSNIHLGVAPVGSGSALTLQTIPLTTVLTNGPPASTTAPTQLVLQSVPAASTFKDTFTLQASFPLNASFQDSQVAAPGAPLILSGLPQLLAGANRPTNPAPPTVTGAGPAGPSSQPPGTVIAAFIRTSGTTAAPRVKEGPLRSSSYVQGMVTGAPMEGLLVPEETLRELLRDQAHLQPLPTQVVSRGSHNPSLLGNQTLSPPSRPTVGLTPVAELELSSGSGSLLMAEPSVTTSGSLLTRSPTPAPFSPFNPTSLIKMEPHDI
In short: as §1

ELK4 = biological target: T9, ELK4 (Homo sapiens, UniProt P28324-2 1-405); details: protein: recombinant; tags: N-terminal GST; dsDNA, one strand shown
T9 sequence: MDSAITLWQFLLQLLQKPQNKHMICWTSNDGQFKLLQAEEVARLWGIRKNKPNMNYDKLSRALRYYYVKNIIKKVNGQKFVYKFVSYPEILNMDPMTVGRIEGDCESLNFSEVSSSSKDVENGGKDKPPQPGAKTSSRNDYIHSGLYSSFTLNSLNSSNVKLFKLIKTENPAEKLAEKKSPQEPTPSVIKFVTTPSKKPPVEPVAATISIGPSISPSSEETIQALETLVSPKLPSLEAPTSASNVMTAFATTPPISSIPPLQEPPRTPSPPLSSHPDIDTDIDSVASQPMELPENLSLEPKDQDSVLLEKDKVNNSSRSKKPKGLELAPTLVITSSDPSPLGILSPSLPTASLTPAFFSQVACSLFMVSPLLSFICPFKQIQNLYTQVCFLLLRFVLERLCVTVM
In short: as §1

ETV2 = biological target: T10, ETV2 (Homo sapiens, UniProt O00321 1-342); details: protein: recombinant; tags: N-terminal GST; dsDNA, one strand shown
T10 sequence: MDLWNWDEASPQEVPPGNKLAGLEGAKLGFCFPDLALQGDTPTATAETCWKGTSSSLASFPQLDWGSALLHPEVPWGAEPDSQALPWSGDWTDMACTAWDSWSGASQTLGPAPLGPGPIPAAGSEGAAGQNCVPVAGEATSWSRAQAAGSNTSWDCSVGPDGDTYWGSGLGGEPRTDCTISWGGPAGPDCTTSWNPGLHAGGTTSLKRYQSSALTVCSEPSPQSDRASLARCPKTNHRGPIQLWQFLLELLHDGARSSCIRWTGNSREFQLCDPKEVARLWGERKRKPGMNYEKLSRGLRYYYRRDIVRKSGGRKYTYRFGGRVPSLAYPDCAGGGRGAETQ
In short: as §1

ELF3 = biological target: T11, ELF3 (Homo sapiens, UniProt P78545 1-371); details: protein: recombinant; tags: N-terminal GST; dsDNA, one strand shown
T11 sequence: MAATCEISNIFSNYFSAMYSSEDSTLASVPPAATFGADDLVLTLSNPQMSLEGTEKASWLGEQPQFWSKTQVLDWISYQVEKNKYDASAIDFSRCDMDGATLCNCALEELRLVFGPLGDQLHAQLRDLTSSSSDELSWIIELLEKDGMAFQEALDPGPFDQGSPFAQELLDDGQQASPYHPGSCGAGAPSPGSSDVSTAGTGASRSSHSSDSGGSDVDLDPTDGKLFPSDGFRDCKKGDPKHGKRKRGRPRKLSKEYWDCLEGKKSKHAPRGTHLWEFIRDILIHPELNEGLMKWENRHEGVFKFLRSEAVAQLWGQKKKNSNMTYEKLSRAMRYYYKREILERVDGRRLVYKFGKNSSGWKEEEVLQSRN
In short: as §1

CRX = CRX (Homo sapiens, UniProt O43186 1-299); details: protein: recombinant; tags: N-terminal GST; dsDNA, one strand shown
CRX, sequence (O43186 whole entry): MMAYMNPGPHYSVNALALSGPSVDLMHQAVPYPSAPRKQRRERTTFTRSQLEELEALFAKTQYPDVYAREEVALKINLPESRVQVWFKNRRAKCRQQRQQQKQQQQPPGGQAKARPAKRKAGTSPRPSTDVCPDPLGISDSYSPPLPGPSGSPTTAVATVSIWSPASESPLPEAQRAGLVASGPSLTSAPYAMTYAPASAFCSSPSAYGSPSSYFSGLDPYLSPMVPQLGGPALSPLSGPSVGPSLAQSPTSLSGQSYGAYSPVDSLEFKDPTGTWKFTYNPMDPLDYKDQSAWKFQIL
In short: as §1

ETV1 = ETV1 (Homo sapiens, UniProt P50549 1-477); details: protein: recombinant; tags: N-terminal GST; dsDNA, one strand shown
ETV1, sequence (P50549 whole entry): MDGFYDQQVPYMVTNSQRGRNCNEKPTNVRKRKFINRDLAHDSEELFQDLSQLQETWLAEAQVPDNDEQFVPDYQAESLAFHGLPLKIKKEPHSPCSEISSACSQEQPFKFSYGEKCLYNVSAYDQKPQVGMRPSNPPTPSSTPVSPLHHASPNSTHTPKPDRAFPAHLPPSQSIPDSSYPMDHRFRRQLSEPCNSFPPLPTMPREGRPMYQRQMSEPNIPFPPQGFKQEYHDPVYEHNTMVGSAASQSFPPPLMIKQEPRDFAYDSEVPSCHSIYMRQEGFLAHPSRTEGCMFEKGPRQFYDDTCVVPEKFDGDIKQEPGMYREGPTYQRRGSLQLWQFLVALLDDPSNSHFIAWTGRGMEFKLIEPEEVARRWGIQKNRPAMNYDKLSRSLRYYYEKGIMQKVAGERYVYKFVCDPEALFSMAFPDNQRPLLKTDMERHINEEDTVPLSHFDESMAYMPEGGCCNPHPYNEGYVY
In short: as §1

## ACTGAA
FLI1
  binding signal: 1.07 fold enrichment (6-mer frequency, TF over GST control)
ELK1
  binding signal: 1.27 fold enrichment (6-mer frequency, TF over GST control)
GABPA
  binding signal: 1.24 fold enrichment (6-mer frequency, TF over GST control)
ERG
  binding signal: 1.11 fold enrichment (6-mer frequency, TF over GST control)
ELF1
  binding signal: 1.2 fold enrichment (6-mer frequency, TF over GST control)
EHF
  binding signal: 1.1 fold enrichment (6-mer frequency, TF over GST control)
SPI1
  binding signal: 1.23 fold enrichment (6-mer frequency, TF over GST control)
SPIB
  binding signal: 1.07 fold enrichment (6-mer frequency, TF over GST control)
ELK3
  binding signal: 1.09 fold enrichment (6-mer frequency, TF over GST control)
FEV
  binding signal: 1.19 fold enrichment (6-mer frequency, TF over GST control)
ETV5
  binding signal: 1.19 fold enrichment (6-mer frequency, TF over GST control)
HSF1
  binding signal: 1.08 fold enrichment (6-mer frequency, TF over GST control)
SPIC
  binding signal: 1.31 fold enrichment (6-mer frequency, TF over GST control)
ELF4
  binding signal: 1.13 fold enrichment (6-mer frequency, TF over GST control)
ELK4
  binding signal: 1.16 fold enrichment (6-mer frequency, TF over GST control)
ETV2
  binding signal: 1.05 fold enrichment (6-mer frequency, TF over GST control)
ELF3
  binding signal: 1.37 fold enrichment (6-mer frequency, TF over GST control)
CRX
  binding signal: 1.04 fold enrichment (6-mer frequency, TF over GST control)
ETV1
  binding signal: 1.19 fold enrichment (6-mer frequency, TF over GST control)
